Source: the supplement of paper PMC7411054
Where a name gives a salt, the structure may show the parent alone.

Columns and labels:
Assay in all cases: phenotypically active (imaging signature differs from DMSO and reproducible) at any of 0.3-9 uM (binary (1 = active, 0 = inactive)); higher = active
Conditions in all cases: treatment time: 24 h
A549-ACTB-RAB5A = tested on: A549-ACTB-RAB5A
How it was run: (§1)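 Phenotypic activity depended on meeting both a deviation and a reproducibility criterion. The fifteen gene-edited A549, HepG2 and WPMY1 reporter lines were treated at 0.3, 1, 3 or 9 µM for 24 h, four wells each, then imaged live with features normalised to solvent control wells. Deviation required ≥3 of 4 wells past the 95th percentile of control Euclidean distances, and reproducibility a median replicate Pearson correlation above the 95th percentile of non-replicates.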

A549-CANX-COX4 = tested on: A549-CANX-COX4
How it was run: as §1

A549-GM130-SQSTM1 = tested on: A549-GM130-SQSTM1
How it was run: as §1

A549-TP53BP1-CLTA = tested on: A549-TP53BP1-CLTA
How it was run: as §1

A549-TUBA1B-RELA = tested on: A549-TUBA1B-RELA
How it was run: as §1

HepG2-ACTB-RAB5A = tested on: HepG2-ACTB-RAB5A
How it was run: as §1

HepG2-CANX-COX4 = tested on: HepG2-CANX-COX4
How it was run: as §1

HepG2-GM130-SQSTM1 = tested on: HepG2-GM130-SQSTM1
How it was run: as §1

HepG2-TP53BP1-CLTA = tested on: HepG2-TP53BP1-CLTA
How it was run: as §1

HepG2-TUBA1B-RELA = tested on: HepG2-TUBA1B-RELA
How it was run: as §1

WPMY1-ACTB-RAB5A = tested on: WPMY1-ACTB-RAB5A
How it was run: as §1

WPMY1-CANX-COX4 = tested on: WPMY1-CANX-COX4
How it was run: as §1

WPMY1-GM130-SQSTM1 = tested on: WPMY1-GM130-SQSTM1
How it was run: as §1

WPMY1-TP53BP1-CLTA = tested on: WPMY1-TP53BP1-CLTA
How it was run: as §1

WPMY1-TUBA1B-RELA = tested on: WPMY1-TUBA1B-RELA
How it was run: as §1

Measured: phenotypically active

C=CCC1(C(C)C#CCC)C(=O)NC(=O)N(C)C1=O (stereo not given) [methohexital]
inactive: A549-ACTB-RAB5A 0 | A549-CANX-COX4 0 | A549-GM130-SQSTM1 0 | A549-TP53BP1-CLTA 0 | A549-TUBA1B-RELA 0 | HepG2-ACTB-RAB5A 0 | HepG2-CANX-COX4 0 | HepG2-GM130-SQSTM1 0 | HepG2-TP53BP1-CLTA 0 | HepG2-TUBA1B-RELA 0 | WPMY1-ACTB-RAB5A 0 | WPMY1-CANX-COX4 0 | WPMY1-GM130-SQSTM1 0 | WPMY1-TP53BP1-CLTA 0 | WPMY1-TUBA1B-RELA 0

CCCCCCCCCC(=O)O[C@H]1CC[C@H]2[C@@H]3CCC4=CC(=O)CC[C@@H]4[C@H]3CC[C@]12C [nandrolone-decanoate]
inactive: A549-ACTB-RAB5A 0 | A549-CANX-COX4 0 | A549-GM130-SQSTM1 0 | A549-TP53BP1-CLTA 0 | A549-TUBA1B-RELA 0 | HepG2-ACTB-RAB5A 0 | HepG2-CANX-COX4 0 | HepG2-GM130-SQSTM1 0 | HepG2-TP53BP1-CLTA 0 | HepG2-TUBA1B-RELA 0 | WPMY1-ACTB-RAB5A 0 | WPMY1-CANX-COX4 0 | WPMY1-GM130-SQSTM1 0 | WPMY1-TP53BP1-CLTA 0 | WPMY1-TUBA1B-RELA 0

Cc1nnc2n1-c1ccc(Cl)cc1C(c1ccccc1)=NC2 [alprazolam]
inactive: A549-ACTB-RAB5A 0 | A549-CANX-COX4 0 | A549-GM130-SQSTM1 0 | A549-TP53BP1-CLTA 0 | A549-TUBA1B-RELA 0 | HepG2-ACTB-RAB5A 0 | HepG2-CANX-COX4 0 | HepG2-GM130-SQSTM1 0 | HepG2-TP53BP1-CLTA 0 | HepG2-TUBA1B-RELA 0 | WPMY1-ACTB-RAB5A 0 | WPMY1-CANX-COX4 0 | WPMY1-GM130-SQSTM1 0 | WPMY1-TP53BP1-CLTA 0 | WPMY1-TUBA1B-RELA 0

c1cncc(C2CC3CCN2CC3)c1 (stereo not given) [RJR 2429 dihydrochloride]
inactive: A549-ACTB-RAB5A 0 | A549-CANX-COX4 0 | A549-GM130-SQSTM1 0 | A549-TP53BP1-CLTA 0 | A549-TUBA1B-RELA 0 | HepG2-ACTB-RAB5A 0 | HepG2-CANX-COX4 0 | HepG2-GM130-SQSTM1 0 | HepG2-TP53BP1-CLTA 0 | HepG2-TUBA1B-RELA 0 | WPMY1-ACTB-RAB5A 0 | WPMY1-CANX-COX4 0 | WPMY1-GM130-SQSTM1 0 | WPMY1-TP53BP1-CLTA 0 | WPMY1-TUBA1B-RELA 0

N[C@H]1C[C@@H]1c1ccccc1 [tranylcypromine]
inactive: A549-ACTB-RAB5A 0 | A549-CANX-COX4 0 | A549-GM130-SQSTM1 0 | A549-TP53BP1-CLTA 0 | A549-TUBA1B-RELA 0 | HepG2-ACTB-RAB5A 0 | HepG2-CANX-COX4 0 | HepG2-GM130-SQSTM1 0 | HepG2-TP53BP1-CLTA 0 | HepG2-TUBA1B-RELA 0 | WPMY1-ACTB-RAB5A 0 | WPMY1-CANX-COX4 0 | WPMY1-GM130-SQSTM1 0 | WPMY1-TP53BP1-CLTA 0 | WPMY1-TUBA1B-RELA 0

CO[C@H](C)[C@](O)(C(=O)OCC1=CCN2CC[C@H](O)[C@@H]12)C(C)C [Heliotrine]
inactive: A549-ACTB-RAB5A 0 | A549-CANX-COX4 0 | A549-GM130-SQSTM1 0 | A549-TP53BP1-CLTA 0 | A549-TUBA1B-RELA 0 | HepG2-ACTB-RAB5A 0 | HepG2-CANX-COX4 0 | HepG2-GM130-SQSTM1 0 | HepG2-TP53BP1-CLTA 0 | HepG2-TUBA1B-RELA 0 | WPMY1-ACTB-RAB5A 0 | WPMY1-CANX-COX4 0 | WPMY1-GM130-SQSTM1 0 | WPMY1-TP53BP1-CLTA 0 | WPMY1-TUBA1B-RELA 0

COc1cc2c(cc1OC)[C@@]13CCN4CC5=CCO[C@H]6CC(=O)N2[C@H]1[C@H]6[C@H]5C[C@H]43 [Brucine]
inactive: A549-ACTB-RAB5A 0 | A549-CANX-COX4 0 | A549-GM130-SQSTM1 0 | A549-TP53BP1-CLTA 0 | A549-TUBA1B-RELA 0 | HepG2-ACTB-RAB5A 0 | HepG2-CANX-COX4 0 | HepG2-GM130-SQSTM1 0 | HepG2-TP53BP1-CLTA 0 | HepG2-TUBA1B-RELA 0 | WPMY1-ACTB-RAB5A 0 | WPMY1-CANX-COX4 0 | WPMY1-GM130-SQSTM1 0 | WPMY1-TP53BP1-CLTA 0 | WPMY1-TUBA1B-RELA 0

CCN1C[C@@]2(COC)C3[C@@H](OC)[C@H]4[C@H]1C3([C@@H]1C[C@@]3(O)[C@H](OC(=O)c5ccccc5)[C@@H]1[C@]4(OC(C)=O)[C@@H](O)[C@@H]3OC)[C@H](OC)C[C@H]2O [Aconitine]
inactive: A549-ACTB-RAB5A 0 | A549-CANX-COX4 0 | A549-GM130-SQSTM1 0 | A549-TP53BP1-CLTA 0 | A549-TUBA1B-RELA 0 | HepG2-ACTB-RAB5A 0 | HepG2-CANX-COX4 0 | HepG2-GM130-SQSTM1 0 | HepG2-TP53BP1-CLTA 0 | HepG2-TUBA1B-RELA 0 | WPMY1-ACTB-RAB5A 0 | WPMY1-CANX-COX4 0 | WPMY1-GM130-SQSTM1 0 | WPMY1-TP53BP1-CLTA 0 | WPMY1-TUBA1B-RELA 0

C=C[C@H]1C[N@@]2CC[C@H]1C[C@H]2[C@H](O)c1ccnc2ccccc12 [(-)-Cinchonidine]
inactive: A549-ACTB-RAB5A 0 | A549-CANX-COX4 0 | A549-GM130-SQSTM1 0 | A549-TP53BP1-CLTA 0 | A549-TUBA1B-RELA 0 | HepG2-ACTB-RAB5A 0 | HepG2-CANX-COX4 0 | HepG2-GM130-SQSTM1 0 | HepG2-TP53BP1-CLTA 0 | HepG2-TUBA1B-RELA 0 | WPMY1-ACTB-RAB5A 0 | WPMY1-CANX-COX4 0 | WPMY1-GM130-SQSTM1 0 | WPMY1-TP53BP1-CLTA 0 | WPMY1-TUBA1B-RELA 0

CCCC(C)C1(CC)C(=O)N=C(S)NC1=O (stereo not given) [thiopental]
inactive: A549-ACTB-RAB5A 0 | A549-CANX-COX4 0 | A549-GM130-SQSTM1 0 | A549-TP53BP1-CLTA 0 | A549-TUBA1B-RELA 0 | HepG2-ACTB-RAB5A 0 | HepG2-CANX-COX4 0 | HepG2-GM130-SQSTM1 0 | HepG2-TP53BP1-CLTA 0 | HepG2-TUBA1B-RELA 0 | WPMY1-ACTB-RAB5A 0 | WPMY1-CANX-COX4 0 | WPMY1-GM130-SQSTM1 0 | WPMY1-TP53BP1-CLTA 0 | WPMY1-TUBA1B-RELA 0

CO[C@H]1C=C2CCN(C)[C@H]2[C@@H]2c3cc4c(cc3[C@@H](O)O[C@@H]21)OCO4 [Unsevine]
inactive: A549-ACTB-RAB5A 0 | A549-CANX-COX4 0 | A549-GM130-SQSTM1 0 | A549-TP53BP1-CLTA 0 | A549-TUBA1B-RELA 0 | HepG2-ACTB-RAB5A 0 | HepG2-CANX-COX4 0 | HepG2-GM130-SQSTM1 0 | HepG2-TP53BP1-CLTA 0 | HepG2-TUBA1B-RELA 0 | WPMY1-ACTB-RAB5A 0 | WPMY1-CANX-COX4 0 | WPMY1-GM130-SQSTM1 0 | WPMY1-TP53BP1-CLTA 0 | WPMY1-TUBA1B-RELA 0
